# A selection: hits, their analogues and other compounds. The true share with any hit is near 19%.
# BCR signal inh: chronic active BCR signaling inhibition. ABC-DLBCL IkBa-CBG/CBR reporter, luminescence ratio, 4 h. Potency, µM (top dose mostly 46.1 µM), for inactives: at the top dose activity change, negative = inhibition, usual class: inhibitors. 340,000 compounds, 0.05% hits; active = well fitted inhibition curve with a large enough effect in the signal ratio, with a control signal flat, not every such curve was filed as active; inconclusive = small, poorly fitted or top-dose-only effect, or effect the other way, or a change in a side signal; the % refers to the signal ratio;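 also: potency is read from the fitted curve at half-maximal effect; plate controls were basal doxycycline-induced cells for no effect and cells given 10 µM MG132 for full effect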
#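 Doxycycline induced both beetle luciferases in TMD8 lymphoma cells; IKK-driven degradation limits the IkappaBalpha-fused green signal, while red luminescence normalises for cell number and nonspecific effects. Compounds tested up to 46 uM, 4 hrs.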
# DT40 TDP1 no CPT: qHTS for Inhibitors of human tyrosyl-DNA phosphodiesterase 1 (TDP1): qHTS in cells in absence of CPT; DT40 Tdp1-/- hTDP1 cells, no CPT, ATP luminescence, 48 h; Potency, µM (highest dose often 46.2 µM), without a hit: at the top dose activity change, negative = growth inhibition, actives largely listed as inhibitors; 420,000 compounds, 15% hits; AID 686978, 2013; also: potency is read from the fitted curve at half-maximal effect; % is scaled to controls: 0 for no effect and ±100 for the full control effect; nearly all actives have a fitted effect of over 55% in size
#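 No-CPT arm: Tdp1-/-;hTDP1 DT40 cells (400/well) plus compounds, incubated ≥48 hr at 37 °C. Readout CellTiter-Glo luminescence.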
# MCF10A rerep: DNA re-replication induction in MCF 10a cells; MCF 10A DNA re-replication, Hoechst nuclear intensity, 48 h; Potency, µM (doses to about 46.1 µM), for inactives: top-dose activity, positive = re-replication, most hits filed as activators; 350,000 compounds, 2.9% hits; also: potency is read from the fitted curve at half-maximal effect; % of control where 0% means no effect; nearly all actives have a fitted effect of over 50% in size
# TDP1 cell CPT: DT40-hTDP1 cell growth loss with CPT | chicken DT40 Tdp1-/-;hTDP1 cells + 20 nM CPT, ATP luminescence, 48 h | Potency, µM (highest dose often 46.2 µM), for the others: at the highest dose activity change, negative = growth inhibition, hits mostly inhibitors | 420,000 compounds, 12% hits; also: potency is read from the fitted curve at half-maximal effect; % is scaled to controls: 0 for no effect and ±100 for the full control effect; nearly all actives have a fitted effect of over 55% in size
#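 Chicken DT40 Tdp1-/- cells complemented with human TDP1, 400 cells/well, exposed to compounds plus 20 nM camptothecin for at least 48 h at 37 C; viability read as ATP content by CellTiter-Glo luminescence.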
# IL1B secr inh: blocks inflammasome-driven IL-1 beta release | THP-1 LPS/ATP IL-1B secretion, AlphaLISA, 16 h; hits give low values | activity change, % at 57.5 µM | 360,000 compounds, 4.7% hits | AID 743279; in the data active = activity change below about -50%; inconclusive = mostly about -30% to -49%; also: % is scaled to controls: 0 for no effect and ±100 for the full control effect
#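 THP-1 cells pretreated 1 hr with compounds (up to 57.5 uM final), then stimulated with LPS (250 ng/mL final) plus ATP (1.25 mM final); secreted IL-1B measured by AlphaLISA after 16 hr, decreased signal indicating inhibition.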
# SW480 rereplic: DNA re-replication induction in SW480 cells; 340,000 compounds, 1.8% hits; SW480 DNA re-replication, Hoechst DNA content imaging, 48 h; Potency, µM (top dose mostly 46.1 µM), inactives show at the top dose re-replication activation, most hits filed as activators; AID 624297; also: potency is read from the fitted curve at half-maximal effect; % of control where 0% means no effect; nearly all actives have a fitted effect of over 55% in size
#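 250 cells/well; 23 nL cpd via pin tool; 48 hr, 37 C, 5% CO2; Hoechst 40 min; imager read of total nuclear intensity, ex 405/em 500-530 nm.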
# Numbers without * were called inactive; ? = inconclusive; nt = not tested or not shown; [ ] = dose if it differs, or a comment. Unless noted, calls follow the shape of the dose curve; as a rule, active = well fitted curve in the direction sought with a large enough effect; inconclusive = small, poorly fitted or top-dose-only effect, or another doubt; inactive = no such curve, though single readings can be large; an effect the other way counts as inactive or inconclusive.
SMILES,BCR signal inh,DT40 TDP1 no CPT,MCF10A rerep,TDP1 cell CPT,IL1B secr inh,SW480 rereplic
O=C(c1ccc2c3n(nc2c1)-c1ccccc1CO3)N1CCOCC1,-5.8%,9.2µM*,16.2%,8.2µM*,-19.0,-1.6%
CC(Nc1ccc(Cl)cc1)c1cc(Cl)ccc1O (configuration not stated),-2.3%,18.4µM*,16.0%,?,6.3,1.5%
Cc1cccc(C(=O)OCC(=O)c2csc(N3CCCCC3)n2)c1[N+](=O)[O-],-2.0%,?,-9.2%,?,18.1,-9.4%
Cc1ccc(S(=O)(=O)Oc2cccc(/C=N/n3cnnc3)c2)cc1,-2.4%,8.2µM*,?,8.2µM*,16.9,?
CCCn1c(SCC(=O)N2CCCCC2)nnc1-c1ccccn1,-5.0%,nt,nt,nt,nt,nt
O=C(Nc1ccccc1Br)N1CCC(CN2CCCC2)CC1,?,-19.8%,nt,-3.1%,nt,nt
CC1CCCCC1NC(=O)C1CCN(c2c3c(nc4ncnn24)CCC3)CC1 (configuration not stated),8.1%,11.6µM*,2.8%,-28.7%,0.1,-3.7%
CCOC(=O)C1CCCN(c2cc(C)nc3cc(-c4ccc(Cl)cc4)nn23)C1 (configuration not stated),?,23.1µM*,-0.5%,?,9.2,-3.0%
O=[N+]([O-])c1ccccc1C(=Nc1ccccc1)c1c(O)cc(O)cc1O,nt,18.4µM*,nt,?,0.0,nt
c1ccc2c(N3CCNCC3)nc(-c3ccc4c(c3)OCO4)nc2c1,nt,20.6µM*,nt,?,nt,nt
O=c1[nH]c(CSc2ncccn2)nc2c1cnn2-c1ccccc1,13.0%,-19.7%,4.7%,-26.3%,-1.5,-0.4%
COc1ccc(Br)cc1/C=N/NC(=O)CN1CCN(Cc2ccccc2)CC1,?,-13.7%,-0.8%,-8.1%,-18.7,1.7%
COCCn1c(C)cc(O)c(C(c2ccccc2OC)N2CCN(c3ccccc3)CC2)c1=O (configuration not stated),nt,-5.1%,nt,-16.9%,nt,nt
CCOC(=O)c1c(S(=O)(=O)Nc2ccc(C)cn2)c(C)n(C)c1C,-1.9%,?,-4.3%,?,0.0,18.8%
Cc1ccccc1C(=O)N1CCN(c2ccccn2)CC1,-12.4%,-6.3%,-1.4%,0.1%,-10.6,0.8%
Cc1ccccc1NC1=C(Cl)C(=O)OC1OC(=O)c1ccco1 (configuration not stated),?,23.1µM*,4.6%,25.9µM*,?,-3.0%
Cc1cc(C)c(C#N)c(N2CCN(Cc3ccc4c(c3)OCO4)CC2)n1,?,?,15.2%,?,-20.5,0.8%
CC(C)(C)NC(=O)C(c1cc2ccccc2o1)n1c(-c2ccc(-c3ccccc3)cc2)nc2ccccc21 (configuration not stated),nt,?,nt,16.4µM*,13.1,nt
CN(CCCNC(=O)c1cc2c(=O)n(C)c3ccccc3c2s1)Cc1ccccc1,nt,14.6µM*,nt,4.61µM*,nt,nt
O=S(=O)(c1cccs1)N1CCN(c2ccc(O)cc2)CC1,?,2.59µM*,?,2.59µM*,26.1,?
CCOCCCNC(=O)c1cc2c(=O)n3cccc(C)c3nc2s1,-8.4%,-5.7%,21.3%,-9.0%,27.0,-19.5%
COCCCNC(=O)C1CCN(c2ncnc3c2nc2n3CCCCC2)CC1,nt,-1.4%,nt,14.6%,nt,nt
CCN(CC)CCn1c(NCc2cccc(OC)c2)nc2ccccc21,10.4%,?,0.5%,?,?,-2.3%
COc1cc(SC)ccc1C(=O)OCc1nc2ccsc2c(=O)[nH]1,?,9.2µM*,-0.5%,8.2µM*,-3.8,-8.0%
COc1ccc(C2/C=C\CN3CCC[C@H]3C(=O)N2Cc2ccc(F)cc2)cc1 (some centres not stated),-0.4%,23.1µM*,10.7%,?,-19.7,-16.2%
SMILES,BCR signal inh,DT40 TDP1 no CPT,MCF10A rerep,TDP1 cell CPT,IL1B secr inh,SW480 rereplic
CN(C)c1nc(N/N=C\c2ccc(Cl)c([N+](=O)[O-])c2)nc(Nc2ccc(F)cc2)n1,nt,5.17µM*,?,5.17µM*,-89.5*,?
CCOc1ccc(NC(=O)c2ccc(CN3C(=O)C(C)=C(c4ccc(C)cc4)S3(=O)=O)cc2)cc1,nt,?,nt,-9.6%,nt,nt
COC(=O)Cc1ccc(NC(=S)N2CCN(c3ccc(F)cc3)CC2)cc1,5.2%,5.17µM*,-68.4%,11.6µM*,-0.4,-97.0%
C#CCOCCOCCOCCNc1nc(N2CCN(C(=O)CCCCCCCCCCNC(=O)Cn3cc(C[C@@H](C)O)nn3)CC2)nc(N2CCN(C(=O)CCCCCCCCCCNC(=O)Cn3cc(C[C@@H](C)O)nn3)CC2)n1,0.8%,9.2µM*,?,6.51µM*,9.5,9.7%
COC(=O)C1=CN(C2CCCCC2)C=C(C(=O)OC)C1c1ccc2c(c1)OCO2,12.4%,?,13µM*,?,-8.1,7.31µM*
CC(C)(C)n1nnnc1C(c1ccncc1)N(Cc1ccccc1)Cc1ccco1 (configuration not stated),11.2%,23.1µM*,-2.5%,?,?,2.1%[9.22 µM]
CCN1C(=O)[C@H]2[C@@H](c3ccc(C)cc3)N[C@]3(CCCN(Cc4ccccc4)C3=O)[C@H]2C1=O,nt,?,nt,-16.3%,-1.0,nt
O=C(O/N=C/c1ccc(Br)cc1)c1ccc(F)cc1,nt,-5.2%,-4.2%,-6.2%,7.2,-7.6%
COc1ccc(NC(=S)N2CCCN(Cc3cccc(Cl)c3)C2)cc1,1.2%,16.4µM*,?,?,-64.0*,12.7%
CCOC1OC(=O)C(Cl)=C1Nc1ccccc1C (configuration not stated),9.9%,-26.6%,-3.7%,-31.1%,-8.7,-4.3%
CN1C(=O)N(CC(=O)Nc2ccc3c(c2)OCO3)C(=O)C12CCCCC2,nt,-8.7%,nt,-0.2%,-16.8,nt
Nc1ccccc1-n1nc2ccc3ccccc3c2n1,nt,-26.5%,nt,?,50.6,nt
CCN(c1ccccc1)S(=O)(=O)c1ccc(N)c(OC)c1,?,-76.5%,18.4µM*,?,9.8,11.2µM*
COc1ccc(-c2cc(C(=O)O)n(Cc3ccccc3)n2)cc1,nt,-19.4%,nt,-3.3%,nt,nt
COc1ccccc1C(CNC(=O)c1cccc(S(=O)(=O)N2CCCc3ccccc32)c1)N(C)C (configuration not stated),nt,?,24.7%,?,?,5.1%
Cc1ccc(-n2nnnc2-c2cnc(-c3cccnc3)nc2C(F)(F)F)cc1,?,5.8µM*,5.8%,18.4µM*,-4.5,0.0%
COc1ccc(-n2c(=O)c(-c3cn(C)c4ccccc34)nc3cnc(N4CCOCC4)nc32)cc1,nt,12.3%,nt,-4.0%,nt,nt
O=C(C1CCN(S(=O)(=O)c2c(Cl)cccc2Cl)CC1)N1CCCCCCC1,12.7%,?,0.3%,-20.7%,-20.4,4.11µM*

# Screening results deposited in PubChem BioAssay by National Center for Advancing Translational Sciences (NCATS).
